# From PubChem BioAssay
# Records with an inconclusive call do not appear. Calls of active or inactive are those of the source.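 The calls were made as follows, unless noted: active = normalized viability below 100% at a tested concentration; inactive = the rest.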
# Tests used:
# [1] = growth inhibition, single agents and combos, ICB984, cell-based, cisplatin or BGB combos, synergistic combos for chromothripsis tumors (AID 1671451); conditions: ICB984 medulloblastoma cells, drug combinations, at 5 µM, stronger effect = higher value;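 also: cells exposed for 96 hours before readout; 0% = vehicle DMSO and 100% = killing by high DMSO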
# [2] = growth inhibition, single agents and combos, HTB85, cell-based, BGB or cisplatin IC20 combos, synergistic combos for chromothripsis tumors (AID 1671453; in the data active = inhibition above about 80%;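 also: cells exposed for 96 hours before readout; 0% = vehicle DMSO and 100% = high DMSO killing control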); conditions: HTB85 osteosarcoma cells, drug combinations, stronger effect = higher value
# [3] = growth inhibition, MDA-MB-436, cell-based, BGB or cisplatin combos, synergistic combos for chromothripsis tumors (AID 1671458; call rule not given here;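 also: cells exposed for 96 hours; 0% = vehicle DMSO and 100% = killing by high DMSO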); conditions: MDA-MB-436 breast carcinoma growth inhibition, drug combinations, stronger effect = higher value
# [4] = BT084 cell growth, single and combined drugs, ICGC_MB145, cisplatin and BGB IC40 combos (AID 1671461; in the data active = inhibition above about 80%;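 also: cells exposed to drugs for 96 hours; 0% = vehicle DMSO and 100% = high DMSO full killing control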); conditions: BT084 medulloblastoma cells, drug combinations, stronger effect = higher value
# [5] = RCMB18 cell growth, single agent and combined, cisplatin and BGB IC40 combos (AID 1671462; in the data active = inhibition above about 80%;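 also: cells exposed to compound for four days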); conditions: RCMB18 medulloblastoma cells, stronger effect = higher value
# [6] = CRL1545 cell growth, single agent and combined, cisplatin and BGB IC20 combos (AID 1671464; in the data active = inhibition above about 80%;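 also: cells exposed to compound for 96 hours before readout; 0% = vehicle DMSO and 100% = high DMSO killing control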); conditions: CRL1545 osteosarcoma cells, stronger effect = higher value
# [7] = viability loss in pontine glioma line – cell-based, SU-DIPG-XVII, MIPE5.0, CellTiter-Glo, qHTS, dose response (AID 1347060; cut-off not given, nearly all actives have AC50 up to about 26 µM;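 as to AC50: cells exposed to compound for 48 hours before viability readout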); conditions: CellTiter-Glo ATP luminescence
# [8] = viability loss in pontine glioma line – cell-based, JHH-DIPG-1, MIPE4.0, CellTiter-Glo, qHTS, dose response (AID 1347062; cut-off not given, nearly all actives have AC50 up to about 27 µM;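 as to AC50: cells exposed to compound for two days before readout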); conditions: JHH-DIPG-1 viability, CellTiter-Glo ATP luminescence
# [9] = viability loss in pontine glioma line – cell-based, SU-DIPG-IV, MIPE4.0, CellTiter-Glo, qHTS, dose response (AID 1347063; cut-off not given, nearly all actives have AC50 up to about 30 µM;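 also: compound exposure lasted 48 hours before the viability readout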); conditions: CellTiter-Glo ATP luminescence
# [10] = viability loss in pontine glioma line – cell-based, SU-DIPG-XIII, MIPE5.0, CellTiter-Glo, qHTS, dose response (AID 1347064; cut-off not given, nearly all actives have AC50 up to about 23 µM;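 as to AC50: cells exposed to compound for 48 hours before the viability read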); conditions: CellTiter-Glo ATP luminescence
# [11] = viability loss in pontine glioma line – cell-based, SU-DIPG-XXV, MIPE5.0, CellTiter-Glo, qHTS, dose response (AID 1347065; cut-off not given, nearly all actives have AC50 up to about 26 µM;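 also: cells exposed to compound for 48 hours before ATP readout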); conditions: CellTiter-Glo ATP luminescence
# [12] = JHH-DIPG-1 glioma cell viability, MIPE5.0 library, CellTiter-Glo luminescence, qHTS (AID 1347067; cut-off not given, nearly all actives have AC50 up to about 26 µM;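 also: cells exposed to compound for 48 hours before readout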); conditions: JHH-DIPG-1 glioma viability, CellTiter-Glo ATP luminescence
# [13] = growth inhibition of DIPG cells – cell-based, MIPE5.0 library, qHTS (AID 1347068; cut-off not given, nearly all actives have IC50 up to about 30 µM;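 as to IC50: cells exposed to compound for 48 hours before viability readout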); conditions: SU-DIPG-XXV viability
# [14] = growth inhibition of DIPG cells – cell-based, MIPE4.0 library, CellTiter-Glo luminescence, qHTS (AID 1347066; cut-off not given, nearly all actives have AC50 up to about 30 µM;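 also: cells exposed to compound for 48 hours before readout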); conditions: SU-DIPG-VI viability, CellTiter-Glo ATP luminescence
# [15] = viability loss with induced miR-34 in A549 – imaging, A549 dox-inducible miR-34, nuclei and caspase counts, primary screen (AID 1347080;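 active = compounds whose cell count with miR-34 switched on is under 0.7 times the count with it off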); conditions: A549 miR-34 inducible, Hoechst nuclei count, 48 h
# [16] = MELAS cybrid and Rieske KO viability enhancers – cell-based, MELAS cybrids, Rieske KO mouse fibroblasts, CellTiter-Glo, primary screen (AID 1508586;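 active = mean z-score across replicates of 1.96 or higher in either the MELAS or the Rieske mutant cell line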;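 also: z relative to plate mean and SD of compound and empty wells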); conditions: low glucose
# [17] = compounds altering HSF1 focus formation in cells – imaging, Selleck Cancer Library (AID 1347162; in the data active = plate-normalised HSF1 focus index below about 0.46); conditions: human cells, HSF1 nuclear foci imaging, at 10 µM; SSMD: measured here: HSF1 foci SSMD mean; cell count: measured here: cell number; plate-normalised HSF1 focus index: stronger effect = lower value
# [18] = drug combination growth inhibition, ovarian cancer – cell-based, oncology-focused library, rucaparib conditional, profiling panel (AID 1508598); conditions: patient-derived ovarian cancer cells, CellTiter-Glo viability, 144 h, stronger effect = lower value
# [19] = stronger effect = lower value, cell number ratio, induced over uninduced
# [20] = measured here: relative caspase fold change +Dox/-Dox
# [21] = measured here: total cells with miR-34 induction, stronger effect = lower value
# [22] = measured here: total cells without miR-34 induction
# [23] = MELAS cybrid survival, CellTiter-Glo 48 h, stronger effect = higher value
# [24] = Rieske KO mouse fibroblast survival, CellTiter-Glo 72 h
smiles,measurement,setting,value
CN(C)c1ccc(C(=O)NCCCCCCC(=O)NO)cc1,inhibition,[1]; cisplatin combo,-44.2%
same,inhibition,[1]; measured here: 5 uM single agent,-34.3%
same,inhibition,[2]; at 0.5 µM,28.6% (inactive)
same,inhibition,"[2]; measured here: with BGB IC20, at 0.5 µM",18.8%
same,inhibition,"[2]; measured here: with BGB IC20, at 5 µM",95.5%
same,inhibition,"[2]; measured here: with cisplatin IC20, at 0.5 µM",33.4%
same,inhibition,"[2]; measured here: with cisplatin IC20, at 5 µM",99.7%
same,inhibition,"[2]; single agent, at 5 µM",97.7%
same,inhibition,[3]; at 0.5 µM,5.27% (inactive)
same,inhibition,"[3]; measured here: BGB combination, at 0.5 µM",-2.54%
same,inhibition,"[3]; measured here: BGB combination, at 5 µM",46.7%
same,inhibition,"[3]; measured here: cisplatin combination, at 0.5 µM",-2.21%
same,inhibition,"[3]; measured here: cisplatin combination, at 5 µM",47.8%
same,inhibition,[4]; at 0.5 µM,27.2% (inactive)
same,inhibition,"[4]; cisplatin combination, at 0.5 µM",48.8%
same,inhibition,"[4]; cisplatin combination, at 5 µM",101%
same,inhibition,"[4]; measured here: BGB IC40 combination 0.05 uM, at 0.05 µM",2.96%
same,inhibition,"[4]; single agent, at 5 µM",104%
same,inhibition,[5]; at 0.5 µM,31.7% (inactive)
same,inhibition,"[5]; cisplatin combo, at 5 µM",93.3%
same,inhibition,"[5]; measured here: BGB IC40 combination, at 0.05 µM",-8.02%
same,inhibition,"[5]; measured here: combination with cisplatin, at 0.5 µM",62.9%
same,inhibition,"[5]; single agent, at 5 µM",89%
same,inhibition,[6]; at 0.5 µM,76.1% (inactive)
same,inhibition,"[6]; measured here: with BGB IC20 combination, at 0.5 µM",71.1%
same,inhibition,"[6]; measured here: with cisplatin IC20 combination, at 0.5 µM",78%
same,inhibition,"[6]; single agent, at 0.05 µM",23%
same,inhibition,"[6]; single agent, at 5 µM",91.7%
O=C(O)c1ccccc1C(=O)Nc1ccc(-c2ccccc2)cc1,outcome,[7],inactive
same,outcome,[8],inactive
same,outcome,[9],inactive
same,outcome,[10],inactive
same,outcome,[11],inactive
same,outcome,[12],inactive
same,outcome,[13],inactive
C=CC(=O)Nc1cc2c(Nc3ccc(F)c(Cl)c3)ncnc2cc1C#CC(C)(C)N1CCN(C)CC1,AC50,[7],2.95 µM (active)
same,AC50,[8],5.26 µM (active)
same,AC50,[9],1.87 µM (active)
same,AC50,[10],4.68 µM (active)
same,AC50,[11],5.9 µM (active)
same,AC50,[14],5.9 µM (active)
same,AC50,[12],4.17 µM (active)
same,IC50,[13],7.42 µM (active)
COc1cc2nc(-c3cc(F)ccc3O)nc(N[C@@H]3CNC[C@H]3C(C)(C)O)c2cc1OC,AC50,[7],9.34 µM (active)
same,AC50,[8],10.5 µM (active)
same,AC50,[9],9.35 µM (active)
same,AC50,[10],5.25 µM (active)
same,AC50,[11],4.17 µM (active)
same,AC50,[12],8.33 µM (active)
same,IC50,[13],4.17 µM (active)
COc1cccc(Nc2c(C(N)=O)cnc3c(C)cc(S(=O)(=O)c4cccc(C(=O)N(C)C)c4)cc23)c1,outcome,[7],inactive
same,outcome,[8],inactive
same,outcome,[9],inactive
same,outcome,[10],inactive
same,outcome,[14],inactive
same,outcome,[12],inactive
same,outcome,[13],inactive
same,fold change,[15]; [19],0.95 (inactive)
same,fold change,[15]; [20],0.8
same,cell count,[15]; [21],9130
same,cell count,[15]; [22],9610
same,z-score,[16]; [23],-0.192 (inactive)
same,z-score,[16]; [24],-1.7
CNC(=O)c1ccc(N2C(=S)N(c3ccc(C#N)c(C(F)(F)F)c3)C(=O)C2(C)C)cc1F,outcome,[7],inactive
same,outcome,[8],inactive
same,outcome,[9],inactive
same,outcome,[11],inactive
same,outcome,[14],inactive
same,outcome,[12],inactive
same,outcome,[13],inactive
same,fold change,[15]; [19],0.873 (inactive)
same,fold change,[15]; [20],1.28
same,cell count,[15]; [21],7300
same,cell count,[15]; [22],8360
same,SSMD,[17],0.472
same,cell count,[17],6500
same,plate-normalised HSF1 focus index,[17],1.02 (inactive)
same,z-score,[16]; [23],-0.357 (inactive)
same,z-score,[16]; [24],0.602
same,viability,"[18]; at 0.000305 µM, OCI-C5x cells, with rucaparib 10 µM, 100% = cells with rucaparib alone",110% (inactive)
same,viability,"[18]; at 0.000305 µM, OCI-C5x cells, without rucaparib",85.9% (active)
same,viability,"[18]; at 0.000305 µM, OCI-P5x cells, with rucaparib 20 µM, 100% = cells with rucaparib alone",81% (active)
same,viability,"[18]; at 0.000305 µM, OCI-P5x cells, without rucaparib",76.7% (active)
same,viability,"[18]; at 0.00122 µM, OCI-C5x cells, with rucaparib 10 µM, 100% = cells with rucaparib alone",110% (inactive)
same,viability,"[18]; at 0.00122 µM, OCI-C5x cells, without rucaparib",93.5% (active)
same,viability,"[18]; at 0.00122 µM, OCI-P5x cells, with rucaparib 20 µM, 100% = cells with rucaparib alone",91.6% (active)
same,viability,"[18]; at 0.00122 µM, OCI-P5x cells, without rucaparib",82% (active)
same,viability,"[18]; at 0.00488 µM, OCI-C5x cells, with rucaparib 10 µM, 100% = cells with rucaparib alone",110% (inactive)
same,viability,"[18]; at 0.00488 µM, OCI-C5x cells, without rucaparib",91.5% (active)
same,viability,"[18]; at 0.00488 µM, OCI-P5x cells, with rucaparib 20 µM, 100% = cells with rucaparib alone",90.9% (active)
same,viability,"[18]; at 0.00488 µM, OCI-P5x cells, without rucaparib",85% (active)
same,viability,"[18]; at 0.0195 µM, OCI-C5x cells, with rucaparib 10 µM, 100% = cells with rucaparib alone",113% (inactive)
same,viability,"[18]; at 0.0195 µM, OCI-C5x cells, without rucaparib",95.6% (active)
same,viability,"[18]; at 0.0195 µM, OCI-P5x cells, with rucaparib 20 µM, 100% = cells with rucaparib alone",92.4% (active)
same,viability,"[18]; at 0.0195 µM, OCI-P5x cells, without rucaparib",87.7% (active)
same,viability,"[18]; at 0.0781 µM, OCI-C5x cells, with rucaparib 10 µM, 100% = cells with rucaparib alone",108% (inactive)
same,viability,"[18]; at 0.0781 µM, OCI-C5x cells, without rucaparib",102% (inactive)
same,viability,"[18]; at 0.0781 µM, OCI-P5x cells, with rucaparib 20 µM, 100% = cells with rucaparib alone",94.7% (active)
same,viability,"[18]; at 0.0781 µM, OCI-P5x cells, without rucaparib",85.3% (active)
same,viability,"[18]; at 0.313 µM, OCI-C5x cells, with rucaparib 10 µM, 100% = cells with rucaparib alone",108% (inactive)
same,viability,"[18]; at 0.313 µM, OCI-C5x cells, without rucaparib",96.4% (active)
same,viability,"[18]; at 0.313 µM, OCI-P5x cells, with rucaparib 20 µM, 100% = cells with rucaparib alone",102% (inactive)
same,viability,"[18]; at 0.313 µM, OCI-P5x cells, without rucaparib",94.4% (active)
same,viability,"[18]; at 1.25 µM, OCI-C5x cells, with rucaparib 10 µM, 100% = cells with rucaparib alone",117% (inactive)
same,viability,"[18]; at 1.25 µM, OCI-C5x cells, without rucaparib",104% (inactive)
same,viability,"[18]; at 1.25 µM, OCI-P5x cells, with rucaparib 20 µM, 100% = cells with rucaparib alone",102% (inactive)
same,viability,"[18]; at 1.25 µM, OCI-P5x cells, without rucaparib",95.6% (active)
same,viability,"[18]; at 5 µM, OCI-C5x cells, with rucaparib 10 µM, 100% = cells with rucaparib alone",127% (inactive)
same,viability,"[18]; at 5 µM, OCI-C5x cells, without rucaparib",108% (inactive)
same,viability,"[18]; at 5 µM, OCI-P5x cells, with rucaparib 20 µM, 100% = cells with rucaparib alone",97.6% (active)
same,viability,"[18]; at 5 µM, OCI-P5x cells, without rucaparib",93.9% (active)
